An excerpt weighted towards active compounds, which were near 2% of everything screened.
aSyn yeast inh: rescues yeast growth from alpha-synuclein toxicity. Yeast expressing alpha-synuclein, growth rescue, BacTiter-Glo, 24 h. 0.14% of 370,000 active. Potency, µM (top dose mostly 46.1 µM), inactives show at the highest dose growth rescue (activation), hits mostly activators; also: % of control where 0% means no effect; nearly all actives have a fitted effect of over 65% in size
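Readout is rescue of growth in alpha-synuclein-expressing yeast, so inhibitors of toxicity appear as activators. Growth after 24 hr at 30 deg C in galactose medium is quantified by luminescence.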
Abeta yeast res: compounds reversing amyloid beta toxicity in yeast; yeast expressing A-beta42, growth rescue, OD600, 48 h; response scale: 0% DMSO, 100% iron-clioquinol control; Potency, µM (series often up to 46.1 µM), most hits filed as activators; 0.063% of 410,000 active; AID 1347071; also: nearly all actives have a fitted effect of over 55% in size
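Yeast A-beta toxicity model in growth medium with pinned compounds, 48 h at 30 C; growth read as absorbance at 600 nm. Normalized to FeCl3/clioquinol equimolar mix (positive) and DMSO (negative).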
GRP78 ERSR act: induces the endoplasmic reticulum stress response in human glioma cells | U87-MG GRP78 promoter luciferase reporter, 16 h | Potency, µM, for the others: top-dose activation, hits mostly activators | 0.02% of 420,000 active | AID 602332; also: series mostly up to about 76 µM; % of control where 0% means no effect; nearly all actives have a fitted effect of over 35% in size
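Stably transfected U87-MG glioma cells carrying a GRP78-based luciferase sensor; 16 h compound incubation. Luminescence end-point read 10 min after Bright-Glo addition at room temperature.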
FUS suppressor: FUS proteinopathy suppression in yeast | S. cerevisiae FUS-expressing, growth rescue, OD600, 24 h | AID 1347120 | Potency, µM (highest dose often 76.6 µM), actives largely listed as activators | 0.24% of 390,000 active;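 also: plate controls were DMSO vehicle for no effect and reference control for full effect; nearly all actives have a fitted effect of over 55% in size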
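FUS-expressing yeast, raffinose-pregrown, induced in 2% galactose minimal medium at OD 0.005; compounds in a dilution series, 24hr at 30C. Growth restoration read as absorbance at 600 nm. CP55940 positive control, DMSO negative.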
MBNL1 CUG block: blocks human MBNL1 binding to CUG repeat RNA; TR-FRET MBNL1-His/biotin-(CUG)12 binding, 665/545 ratio; Q9NR56; 0.036% of 280,000 active; Potency, µM (series often up to 57.5 µM), for the others: at the top dose activity change, negative = inhibition, hits mostly inhibitors; AID 2675; active = well fitted inhibition curve with a large enough effect in the signal ratio, with a control signal flat, not every such curve was filed as active; inconclusive = small, poorly fitted or top-dose-only effect, or effect the other way, or a change in a side signal; inactive = no such curve, though single readings can be large or run the other way; the % refers to the signal ratio; also: % is scaled to controls: 0 for no effect and ±100 for the full control effect
Target sequence (Q9NR56 whole entry, looked up): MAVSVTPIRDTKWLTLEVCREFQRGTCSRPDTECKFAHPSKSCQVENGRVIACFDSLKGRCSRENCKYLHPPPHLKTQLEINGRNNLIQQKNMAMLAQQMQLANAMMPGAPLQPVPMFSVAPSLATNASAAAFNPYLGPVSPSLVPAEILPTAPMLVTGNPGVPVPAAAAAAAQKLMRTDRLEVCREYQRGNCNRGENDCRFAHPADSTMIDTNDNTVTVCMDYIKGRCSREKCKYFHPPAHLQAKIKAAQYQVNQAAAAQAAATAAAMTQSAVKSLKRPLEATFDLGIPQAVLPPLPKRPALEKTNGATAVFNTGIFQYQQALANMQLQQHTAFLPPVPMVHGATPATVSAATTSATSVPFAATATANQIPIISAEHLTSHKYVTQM
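MBNL1-His + Biotin-(CUG)12, cpd titration 92 nM–58 uM; Tb anti-His Ab 0.055 ng/ul, SA-XL665 5 nM (final); 60 min RT; ratiometric 665/545 nm, Ex 340 nm; normalized to buffer and full-complex controls.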
TDP43 rescue: TDP-43 toxicity inhibition in yeast; TDP-43 expressing yeast growth rescue, BacTiter-Glo, 24 h; Potency, µM (doses to about 46.1 µM), inactives show at the top dose growth rescue (activation), most hits filed as activators; 1.8% of 410,000 active; AID 652104; also: % of control where 0% means no effect; nearly all actives have a fitted effect of over 50% in size
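Cell-based yeast growth screen: TDP-43 expression induced in galactose, inoculum OD600=0.02 after raffinose pregrowth to mid-log. Read-out BacTiter-Glo luminescence at 24 hr, 30 deg C; inhibition of toxicity seen as signal increase.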
* marks the source's active call; other numbers are inactive results; i = inactive; ? = inconclusive; . = no result given. Unless noted, calls follow the shape of the dose curve; as a rule, active = well fitted curve in the direction sought with a large enough effect; inconclusive = small, poorly fitted or top-dose-only effect, or another doubt; inactive = no such curve, though single readings can be large; an effect the other way counts as inactive or inconclusive. Potency is read from the fitted curve at half-maximal effect.

SMILES | aSyn yeast inh | Abeta yeast res | GRP78 ERSR act | FUS suppressor | MBNL1 CUG block | TDP43 rescue
O=C(NC(=S)Nc1ccccc1N1CCCC1)c1ccc(F)cc1 | -13.4% | i | -2.4% | . | -10.7% | 25.1µM*
COC(=O)c1ccccc1NC(=S)NC(=O)COc1ccccc1Cl | -10.8% | i | -3.5% | . | -10.3% | -3.6%
CC1(C)CC(=O)C(N=Nc2ccc(Br)cc2)=C(O)C1 | -0.3% | i | 6.8% | i | ? | 10.0%
Cc1nc(C/C(=N\Nc2ccccc2)c2ccc(O)cc2O)cs1 | 0.6% | i | 1.1% | i | -0.5% | 20µM*
Cc1nn(-c2ccccc2)c2sc(C(=O)N3CCN(Cc4ccc(F)cc4)CC3)cc12 | . | . | . | i | . | .
COc1cccc(C(=O)Nc2nnc(-c3ccc(F)cc3)o2)c1 | 10µM* | ? | 0.3% | i | 3.4% | 7.08µM*
Cc1cccc(Nc2nnc(SCC3CCCCO3)s2)c1C (configuration not stated) | 16.2% | i | 0.3% | . | -21.1% | -22.7%
Cc1cc(Cl)ccc1-c1nc(NC(C)C)nc2ccsc12 | ? | i | -3.9% | i | . | 35.5µM*
N/C(Cc1ccc([N+](=O)[O-])cc1)=N\OC(=O)c1ccccc1F | 1.4% | i | -6.2% | i | ? | 11.2µM*
Cc1cc(C)c(NC(=O)/C=C\C(=O)O)c(Cl)c1 | 2.2% | i | -1.6% | i | -3.9% | 12.6µM*
CCc1ccc2oc(-c3cc(NC(=O)c4cccs4)ccc3Cl)nc2c1 | -7.6% | i | -0.9% | i | . | 17.8µM*
CN(C)c1ccc(C(=C2C=CC(=[N+](C)C)C=C2)c2c(O)c(S(=O)(=O)[O-])cc3cc(S(=O)(=O)O)ccc23)cc1 | -62.1% | . | -10.8% | . | . | .
CCc1ccc(OCC(=O)Nc2ccc3c(c2)COC3=O)cc1 | 4.9% | i | -0.8% | i | 12.1% | 12.6µM*
Cc1cccc(-n2ncc(C(=O)Nc3ccc4c(c3)OCO4)c2C2CCN(C(=O)OC(C)(C)C)CC2)c1 | . | i | 1.2% | ? | . | 7.6%
Cc1c(C(=O)OCCOc2ccccc2)[nH]c2c1C(=O)CCC2 | -5.7% | ? | -11.3% | i | -5.8% | 22.4µM*
C=CCSc1nnc(-c2cc3c(-c4ccccc4)nn(C)c3s2)n1C | 6.1% | i | -5.7% | i | 0.6% | 20µM*
Cn1cnc([N+](=O)[O-])c1S(=O)(=O)Nc1ccccc1 | -4.1% | i | -14.2% | ? | . | -17.1%
O=C(COc1ccccc1Cl)NC(=S)N1CCc2ccccc21 | -20.3% | ? | 3.7% | i | -10.8% | 17.8µM*
COc1cccc(Nc2nnc(SCC3CCCCO3)s2)c1 (configuration not stated) | -0.1% | i | 4.8% | i | -2.7% | 10µM*
Cc1c[nH]c2cccc(-c3ccc4c(c3)OCO4)c12 | . | . | . | i | . | .
CCn1nc(C)cc1C(=O)NCC1CCC2(CCN(Cc3ccccc3F)CC2)O1 (configuration not stated) | . | . | -3.4% | . | . | .
COc1ccc2ccccc2c1CN1CCc2nnc(C(NS(C)(=O)=O)C(C)C)n2CC1 (configuration not stated) | . | . | -0.7% | . | . | .
CCOC(=O)c1cnc2ccc(OCC)cc2c1N1CCN(c2ccccc2OC)CC1 | 8.4% | i | -4.9% | i | 12.1% | 35.5µM*
CC1CC1C(=O)Nc1nc(-c2ccccc2)cs1 (configuration not stated) | -6.1% | i | 1.5% | i | -11.0% | 17.8µM*
CCCCCCCCCCCCCCCCCC(=O)[O][Al] | . | . | -4.3% | . | . | .
SMILES | aSyn yeast inh | Abeta yeast res | GRP78 ERSR act | FUS suppressor | MBNL1 CUG block | TDP43 rescue
COc1cccc(C(O)c2nc(-c3cccc(C(=O)O)c3)cs2)c1 (configuration not stated) | 0.9% | i | -6.0% | i | . | 2.4%
NNC(=O)C=C1CCN(c2ncc(C(F)(F)F)cc2Cl)CC1 | 22.3% | i | -3.8% | i | -8.4% | 0.0%
O=S(=O)(NCCc1csc(-c2cccnc2)n1)c1cc(F)ccc1F | -14.6% | 14.1µM* | 0.3% | . | 2.2% | ?
Oc1ccc2ccccc2c1CNc1ccc(Br)cc1 | 9.8% | i | -10.2% | i | -0.7% | 7.7%
COC(=O)[C@H]1C[C@@]2(N3CCCCC3)c3ccccc3N(C(=O)OC(C)(C)C)[C@H]2N1C(=O)OC(C)(C)C | . | . | . | i | . | .
Cc1cccc(S(=O)(=O)c2c(N)n(Cc3ccco3)c3nc4ccccc4nc23)c1 | 10.0% | i | -7.2% | . | 13.7% | 0.0%
